What was measured:
Assay in all cases: protein binding microarray; high values mean tight binding
Settings in all cases: dsDNA, one strand shown
RELARELA (p65 homodimer) = RELARELA (p65 homodimer) (Homo sapiens, UniProt Q04206 1-307)
p50p50 homodimer = p50p50 homodimer (Homo sapiens, UniProt P19838 7-356)
p52p52 homodimer = molecular target: T1, p52p52 homodimer (Homo sapiens, UniProt Q00653 4-332)
T1 sequence: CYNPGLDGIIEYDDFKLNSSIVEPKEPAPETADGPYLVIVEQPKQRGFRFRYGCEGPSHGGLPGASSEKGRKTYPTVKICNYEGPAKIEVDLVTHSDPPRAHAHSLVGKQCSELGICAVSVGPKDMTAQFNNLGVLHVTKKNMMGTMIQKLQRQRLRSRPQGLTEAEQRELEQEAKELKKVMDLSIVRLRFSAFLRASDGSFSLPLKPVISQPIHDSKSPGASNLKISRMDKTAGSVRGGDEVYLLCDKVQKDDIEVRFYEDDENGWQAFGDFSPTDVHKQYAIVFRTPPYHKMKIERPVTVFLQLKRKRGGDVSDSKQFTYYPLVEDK

[1] = molecular target: RELA (p65) subunit of heterodimer;p50 subunit (Homo sapiens;Homo sapiens, UniProt Q04206;P19838 1-307;7-356)
RELA (p65) subunit of heterodimer;p50 subunit, sequence (Q04206 1-307, chain 1 of 2): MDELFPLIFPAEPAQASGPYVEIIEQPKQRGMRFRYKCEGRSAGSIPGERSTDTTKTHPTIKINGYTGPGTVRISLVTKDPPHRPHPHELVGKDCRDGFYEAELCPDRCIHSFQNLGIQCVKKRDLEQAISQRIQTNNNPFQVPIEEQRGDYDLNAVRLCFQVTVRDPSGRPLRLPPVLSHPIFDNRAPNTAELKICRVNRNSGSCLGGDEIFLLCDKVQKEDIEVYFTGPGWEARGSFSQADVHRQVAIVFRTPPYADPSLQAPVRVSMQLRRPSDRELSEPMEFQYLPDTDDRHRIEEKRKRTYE
RELA (p65) subunit of heterodimer;p50 subunit, sequence (P19838 7-356, chain 2 of 2): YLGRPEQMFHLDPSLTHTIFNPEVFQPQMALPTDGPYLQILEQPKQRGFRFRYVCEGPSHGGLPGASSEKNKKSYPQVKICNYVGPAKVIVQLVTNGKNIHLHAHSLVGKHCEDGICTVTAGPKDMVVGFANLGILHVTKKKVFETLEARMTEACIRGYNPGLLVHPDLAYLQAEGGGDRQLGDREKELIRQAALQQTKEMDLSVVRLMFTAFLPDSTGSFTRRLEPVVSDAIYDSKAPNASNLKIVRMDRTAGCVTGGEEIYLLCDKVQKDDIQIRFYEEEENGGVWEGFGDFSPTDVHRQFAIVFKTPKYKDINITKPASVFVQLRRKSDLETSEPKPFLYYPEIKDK

[2] = molecular target: RELA (p65) subunit of heterodimer;p52 subunit (Homo sapiens;Homo sapiens, UniProt Q04206;Q00653 1-307;4-332)
RELB subunit;p50 subunit = RELB subunit;p50 subunit (Homo sapiens;Homo sapiens, UniProt Q01201;P19838 120-401;7-356)
RELB subunit;p52 subunit = molecular target: T2, RELB subunit;p52 subunit (Homo sapiens;Homo sapiens, UniProt Q01201;Q00653 120-401;4-332)
T2 sequence 1: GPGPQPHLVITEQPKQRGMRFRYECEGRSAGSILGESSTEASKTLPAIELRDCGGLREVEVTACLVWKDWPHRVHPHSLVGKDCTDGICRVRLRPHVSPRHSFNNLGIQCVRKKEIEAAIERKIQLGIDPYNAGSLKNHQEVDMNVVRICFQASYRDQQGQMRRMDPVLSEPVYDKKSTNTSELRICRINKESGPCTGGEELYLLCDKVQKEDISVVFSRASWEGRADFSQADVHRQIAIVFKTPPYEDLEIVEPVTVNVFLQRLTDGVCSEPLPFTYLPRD
T2 sequence 2: T1 sequence

[3] = molecular target: C-Rel subunit;p50 subunit (Homo sapiens;Homo sapiens, UniProt Q04864;P19838 1-285;7-356)
[4] = molecular target: T3, C-Rel subunit;p52 subunit (Homo sapiens;Homo sapiens, UniProt Q04864;Q00653 1-285;4-332)
T3 sequence 1: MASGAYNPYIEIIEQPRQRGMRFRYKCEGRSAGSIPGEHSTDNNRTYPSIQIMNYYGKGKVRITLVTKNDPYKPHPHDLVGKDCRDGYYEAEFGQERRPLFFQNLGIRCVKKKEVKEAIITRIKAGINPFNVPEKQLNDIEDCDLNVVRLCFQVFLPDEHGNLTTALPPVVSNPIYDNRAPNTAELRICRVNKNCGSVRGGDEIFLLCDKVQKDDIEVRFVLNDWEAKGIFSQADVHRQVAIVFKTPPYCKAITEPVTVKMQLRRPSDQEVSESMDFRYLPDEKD
T3 sequence 2: T1 sequence

RELARELA (p65 homodimer), sequence (Q04206 1-307): as the sequence (Q04206 1-307, chain 1 of 2) above
p50p50 homodimer, sequence (P19838 7-356): as the sequence (P19838 7-356, chain 2 of 2) above

Sequence	binding signal (RELARELA (p65 homodimer)) [z-score]	binding signal (p50p50 homodimer) [z-score]	binding signal (p52p52 homodimer) [z-score]	binding signal [1] [z-score]	binding signal [2] [z-score]	binding signal (RELB subunit;p50 subunit) [z-score]	binding signal (RELB subunit;p52 subunit) [z-score]	binding signal [3] [z-score]	binding signal [4] [z-score]
GAATTCCTCCC	0.897	-0.0187	-0.00969	0.17	0.0178	-0.14	-0.0714	0.325	0.177
AAGGGTTTCCC	2.18	0.668	1.31	1.15	1.43	0.696	1.17	1.07	1.57
GGAAGCCTCCC	-0.446	-1.14	-0.595	-0.524	-0.721	-0.789	-0.717	-0.888	-0.726
AAGGTTATCCC	-0.0178	-0.0329	0.0211	-0.139	-0.074	-0.236	-0.173	-0.0847	-0.165
AGATGAACCCC	-0.232	-0.284	-0.287	-0.402	-0.342	-0.255	-0.0728	-0.464	-0.256
CGATGCTCCCC	0.0266	-0.0437	-0.125	-0.0461	-0.196	0.111	0.0431	0.0174	-0.273
AGATTACTCCT	-0.0935	-1.24	-0.548	-0.691	-0.875	-1.01	-0.843	-1.01	-0.848
AAGATTCTCCT	-0.184	-1.03	-0.669	-0.803	-0.991	-0.921	-0.819	-1.1	-0.941
CAGAGATTCCT	0.143	-1.43	-0.492	-0.806	-0.992	-1.16	-1	-0.64	-0.606
GGAGAAACCCT	0.379	-0.144	0.127	0.478	0.623	-0.35	0.176	0.255	0.637
CGGGTCGTCCT	-0.683	-1.36	-0.504	-0.972	-0.834	-0.864	-0.859	-1.15	-0.64
AAAGGTCCCCT	-0.0302	1.09	0.848	0.65	0.742	1.05	0.989	0.669	0.512
AGATACCCCCT	0.103	1.43	1.19	1.36	1.5	1.38	1.84	1.13	1.24
AAATAGATCCC	-0.751	-0.68	-0.334	-0.662	-0.554	-0.403	-0.661	-0.87	-0.679
AAGGGCGTCCT	-1.14	-1.28	-0.61	-1.06	-0.909	-0.994	-0.788	-1.25	-0.659
CGAGTGCTCCT	-0.962	-2.12	-0.788	-1.11	-1.03	-1.37	-0.983	-1.63	-0.978
CAATACTTCCT	-0.118	-1.09	-0.562	-0.687	-0.787	-1.04	-0.781	-0.77	-0.829
AAATACACCCC	-0.0111	0.252	0.0531	0.224	0.204	0.209	0.566	0.342	0.187
CAGTTGACCCT	-0.398	-0.922	-0.533	-0.555	-0.554	-0.526	-0.777	-1.18	-0.639
CAGAGCATCCC	-0.631	-1.46	-0.586	-0.856	-1.02	-1.02	-0.893	-1.22	-1
GGAGGATCCCC	0.374	1.03	1.19	1.54	1.22	1.27	0.916	1.15	0.899
CAGTTACCCCC	0.379	1.11	0.638	0.953	0.838	1.01	1.4	1.01	0.788
CAAAGTACCCC	0.144	0.83	0.509	0.648	0.795	1.07	1.19	0.721	0.588
GAGGGTTCCCT	-0.44	-0.133	-0.121	-0.238	-0.0267	-0.011	0.0453	-0.173	-0.0776
CAATAATCCCT	-0.146	0.635	0.735	0.226	0.493	0.496	0.698	0.212	0.284
GGATACCCCCC	0.633	1.23	1.22	1.77	1.48	1.06	1.52	1.14	1.54
GAAGTAATCCT	-0.663	-1.65	-0.468	-1	-0.977	-1.16	-0.928	-1.23	-0.892
GGAGACGCCCT	-0.954	-1.6	-0.72	-0.832	-0.77	-1.05	-0.933	-1.16	-0.641
GAGTTTCTCCT	-0.323	-1.49	-0.546	-0.596	-0.78	-0.911	-0.855	-0.907	-0.692
AAAGAATTCCC	2.27	1.08	1.36	1.57	1.25	1.07	0.975	1.54	1.12
